{"source": "PubChem BioAssay AID2778", "about": "(National Center for Advancing Translational Sciences (NCATS), 2010)", "note": "Records with an inconclusive call do not appear. Active and inactive are the calls of the source. The call rests on the fitted dose curve; in most records, active means well fitted inhibition curve with a large enough effect; inconclusive means small, poorly fitted or top-dose-only effect, or effect the other way; inactive means flat fitted curve, though single readings scatter. On the % scale 0 is the no-effect control and ±100 the full control effect; potency means the concentration at half of the fitted maximal effect."}
{"target": "Menin (Homo sapiens) (UniProt O00255)", "sequence (O00255 whole entry, looked up)": "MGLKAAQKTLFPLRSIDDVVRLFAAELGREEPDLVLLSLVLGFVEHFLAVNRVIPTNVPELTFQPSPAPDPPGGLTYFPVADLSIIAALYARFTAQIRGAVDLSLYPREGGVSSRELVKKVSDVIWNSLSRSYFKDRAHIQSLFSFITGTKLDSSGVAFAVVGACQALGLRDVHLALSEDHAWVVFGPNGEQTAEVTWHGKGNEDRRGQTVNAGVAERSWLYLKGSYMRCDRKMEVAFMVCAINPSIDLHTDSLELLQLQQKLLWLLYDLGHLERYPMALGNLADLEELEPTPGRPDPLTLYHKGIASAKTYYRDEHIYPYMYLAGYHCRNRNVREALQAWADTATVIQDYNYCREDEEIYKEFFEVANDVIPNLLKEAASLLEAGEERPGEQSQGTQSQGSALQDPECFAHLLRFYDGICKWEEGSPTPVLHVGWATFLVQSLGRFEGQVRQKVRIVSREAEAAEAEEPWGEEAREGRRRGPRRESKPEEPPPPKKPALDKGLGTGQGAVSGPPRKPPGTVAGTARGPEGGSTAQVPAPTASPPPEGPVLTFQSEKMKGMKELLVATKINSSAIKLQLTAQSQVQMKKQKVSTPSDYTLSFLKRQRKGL", "experiment": "Confirmation of Inhibitors Targeting the Menin-MLL Interaction in MLL Related Leukemias: Confirmation in an HTRF (commercial TR-FRET) Assay using His-tagged menin and biotin-labeled MLL peptide", "conditions": "His-menin / biotin-MLL peptide binding; series mostly up to 126 µM; activity change, negative = inhibition: at the top concentration", "outline": "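Compounds were incubated 1 hr at ambient with a preformed His6-menin (200 nM)/biotinylated MLL-w.t. peptide (80 nM) complex in Tris pH 7.5 buffer; anti-His Eu-cryptate (3.5 nM) and SA-XL665 (10 nM) added, TR-FRET read after 1h.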"}
{"smiles": "Cc1ccc(NC(=O)CN(C)C(=O)COc2cccc3cccnc23)cc1", "activity change, negative = inhibition": "-4.79% [at 383 µM] (inactive)"}
{"smiles": "CCOC(=O)N1CCN(CC(=O)N2c3ccccc3Sc3ccccc32)CC1", "activity change, negative = inhibition": "18.2% (inactive)"}
{"smiles": "O=C(/C=C/c1ccccc1)NC(NC(=S)Nc1cc(Cl)ccc1Cl)C(Cl)(Cl)Cl", "note": "(stereo not given)", "activity change, negative = inhibition": "-16.1% [at 383 µM] (inactive)"}
{"smiles": "CC1(C)CN=C(N2CCN(c3ncnc4sc5c(c34)CCCC5)CC2)S1", "Potency": "28.2 µM (active)"}
{"smiles": "CN1CCN(CC(=O)c2ccccc2F)CC1", "activity change, negative = inhibition": "7.33% (inactive)"}
{"smiles": "COC(=O)[C@H](C)NC(=O)c1cc2c(cn1)[nH]c1ccccc12", "Potency": "50.1 µM (active)"}
{"smiles": "CCc1ccc(CNC(=O)CCS(=O)(=O)Cc2ccccc2F)cc1", "activity change, negative = inhibition": "3.6% (inactive)"}
{"smiles": "NC(=O)[C@@H]1CCCNc2c(I)cc([N+](=O)[O-])cc2C(=O)N[C@@H](CCCN=C(N)N)C(=O)N[C@@H](CCCN=C(N)N)C(=O)N1", "activity change, negative = inhibition": "-15.7% [at 383 µM] (inactive)"}
{"smiles": "CCOc1ccc(CCNC(=O)C(C)N2C(=O)CC(C)(C)Sc3ccccc32)cc1", "note": "(stereo not given)", "activity change, negative = inhibition": "10.9% (inactive)"}
{"smiles": "CCc1ccccc1NC(=O)COc1cccc(-n2cnnn2)c1", "activity change, negative = inhibition": "2.78% [at 383 µM] (inactive)"}
{"smiles": "CCN(CCn1cccn1)Cc1ccccc1OCC(O)CN1CCc2ccccc2C1", "note": "(stereo not given)", "activity change, negative = inhibition": "-6.8% (inactive)"}
{"smiles": "COc1ccc(CN2CCC(Cc3ccccc3)CC2)c(C)c1C", "activity change, negative = inhibition": "7.64% (inactive)"}
{"smiles": "CN1CCN(CC(=O)Nc2ccc(S(=O)(=O)N(C)C)cc2)CC1", "activity change, negative = inhibition": "0.239% (inactive)"}
{"smiles": "CCCC(c1nnnn1Cc1cccs1)N1CCN(C2CCCC2)CC1", "note": "(stereo not given)", "activity change, negative = inhibition": "-23.6% (inactive)"}
{"smiles": "CCOc1cc(CNCCc2ccc(S(N)(=O)=O)cc2)ccc1OCc1ccccc1", "Potency": "251 µM (active)"}
{"smiles": "Cc1ccc(C#CC(C)(O)C(C)(C)C)cn1", "note": "(stereo not given)", "activity change, negative = inhibition": "0.885% (inactive)"}
{"smiles": "O=C1C(SCCO)=C(SCCO)C(=O)c2ccccc21", "Potency": "39.8 µM (active)"}
{"smiles": "COc1ccccc1CNCC(=O)Nc1ccc(C#N)cc1", "activity change, negative = inhibition": "-1.25% [at 383 µM] (inactive)"}
{"smiles": "CC(C)Sc1nc(N2CCOCC2)c2c3c(sc2n1)COC(C)(C)C3", "Potency": "316 µM (active)"}
{"smiles": "Cc1cccc(NC(=S)NC(NC(=O)OCc2ccccc2)C(Cl)(Cl)Cl)c1", "note": "(stereo not given)", "activity change, negative = inhibition": "-17.5% [at 383 µM] (inactive)"}
{"smiles": "O=C(NC1CCN(c2ncccn2)CC1)c1c(F)cccc1F", "activity change, negative = inhibition": "-1.59% [at 383 µM] (inactive)"}
{"smiles": "CCOc1ccc(NC(=O)c2cccc(OC(=S)N3CCC(C)CC3)c2)cc1", "activity change, negative = inhibition": "-5.98% (inactive)"}
{"smiles": "Cc1ccc[n+](-c2nc([O-])sc2/C=N/Nc2ccc([N+](=O)[O-])cc2)c1", "activity change, negative = inhibition": "11.4% (inactive)"}
{"smiles": "COc1ccc(C)cc1N(C(=O)c1snc(C(N)=O)c1N)C(C(=O)NC1CCCC1)c1ccc(F)cc1", "note": "(stereo not given)", "activity change, negative = inhibition": "-1.82% [at 383 µM] (inactive)"}
{"smiles": "CCCCC(=O)NC(=S)Nc1nnn(CCC)n1", "activity change, negative = inhibition": "8.69% (inactive)"}
{"smiles": "COc1ccc2nc(NC(=O)CSc3nnc(N)s3)sc2c1", "activity change, negative = inhibition": "-7.53% (inactive)"}
{"smiles": "C=C(C)CNC(=S)Nc1cccc2cnccc12", "activity change, negative = inhibition": "6.82% (inactive)"}
{"smiles": "Clc1ccc(-c2nnc(-c3ccccc3)nc2-c2c[nH]c3ccccc23)cc1", "activity change, negative = inhibition": "-19.6% (inactive)"}
{"smiles": "CCOc1ccccc1N(CC(=O)Nc1ccccc1C(=O)N1CCCC1)S(C)(=O)=O", "activity change, negative = inhibition": "-3.97% (inactive)"}
{"smiles": "O=C(O)/C(=C\\c1ccc(F)cc1)c1ccc(-c2ccccc2)cc1", "activity change, negative = inhibition": "-11.4% (inactive)"}
{"smiles": "COC(CSc1nc(N)c2c3c(sc2n1)CN(C)CC3)OC", "activity change, negative = inhibition": "5.19% (inactive)"}
{"smiles": "O=C(Nc1nnc(SCc2ccc(F)cc2)s1)c1ccc2c(c1)C(=O)N(c1ccccc1Cl)C2=O", "activity change, negative = inhibition": "-21.6% [at 383 µM] (inactive)"}
{"smiles": "O=C(/C=C/c1ccccc1)c1cccs1", "activity change, negative = inhibition": "2.03% [at 383 µM] (inactive)"}
{"smiles": "Cc1nc2oc3c(NCC4CCCO4)ncnc3c2c2c1COC(C)(C)C2", "note": "(stereo not given)", "activity change, negative = inhibition": "11.4% (inactive)"}
{"smiles": "CCc1nnc(NC(=O)C2(C)COC(c3ccc(OC)cc3)OC2)s1", "note": "(stereo not given)", "activity change, negative = inhibition": "-0.226% (inactive)"}
